Source: PubChem BioAssay (The Scripps Research Institute Molecular Screening Center)
Shown are actives, neighbours in structure and some others; about 1.1% of the full set was active somewhere.
NCOA1 inh = human NCOA1 inhibition. inhibition, % at 3.6 µM. HEK293 GAL4-SRC1 luciferase reporter, luminescence. AID 588354. hit rate 0.12% among 360,000;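 active means inhibition above the campaign mean plus 3 SD, with each screening campaign given its own cutoff, cut at about 60% in these data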;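 further: 0% = DMSO treated cells and 100% = gossypol at 36 µM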
NR5A2 inv ag = NR5A2 inverse agonism in reporter assay | O00482 | HEK293T StAR-luciferase reporter, LRH-1 transfected, 24 h | inhibition, % at 3.6 µM | hit rate 0.13% among 360,000 | AID 602396;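 active means inhibition above the mean inhibition of all tested compounds plus 3 SD, cut at about 73% in these data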;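 further: 0% = DMSO wells and 100% = reporter-only cells lacking LRH-1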
GalR3 antagonist = human GalR3 antagonism. HEK293 GalR3-CNG cAMP membrane potential fluorescence; galR3 body fused to GalR1 C-terminus. inhibition, % at 3 µM. hit rate 0.44% among 360,000. AID 651719;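 active means inhibition above the screen-wide average plus 3 SD, cut at about 13% in these data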;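 further: forskolin and galanin both at EC90 stimulate the cells; cAMP rise reported by CNG channel membrane potential dye signal; 0% = forskolin plus galanin with DMSO and 100% = forskolin alone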
SRC2 inh = inhibits human steroid receptor coactivator 2; inhibition, % at 9 µM; AID 651957; HEK293 GAL4-SRC2 luciferase reporter, luminescence; hit rate 0.17% among 370,000;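 active means inhibition above the mean inhibition of all tested compounds plus 3 SD, set per campaign, cut at about 52% in these data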;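 further: 0% = DMSO treated cells and 100% = cells given Gossypol at 36 µM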
NR2F2 inh = inhibitors of human COUP-TFII (NR2F2); HEK293T NGFI-A luciferase reporter, luminescence; inhibition, % at 8.6 µM; hit rate 0.7% among 370,000; AID 686940;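 active means inhibition above a per-plate cutoff, mean inhibition of test wells between control levels plus 3 SD, cut at about 38% in these data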;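 further: cells cotransfected with COUP-TFII expression vector driving the NGFI-A reporter; 0% = median of COUP-TF2 test wells and 100% = reporter-only cells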
SRC3 inh = inhibits human SRC3 coactivator | Q9Y6Q9 | HEK293 GAL4-SRC3 luciferase reporter, luminescence | inhibition, % at 3.6 µM | hit rate 0.17% among 360,000 | AID 588352;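 active means inhibition above a per-campaign cutoff, the mean of all compounds plus 3 SD, cut at about 60% in these data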;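 further: 0% = DMSO-treated cells and 100% = gossypol-treated cells at 36 µM; higher means less SRC3-driven luciferase light from the GAL4 reporter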
GalR3 antag conf = GalR3 (human) antagonism, confirmation; inhibition, % at 3 µM; shares compounds with GalR3 antagonist; HEK293 GalR3 CNG cAMP biosensor, membrane potential fluorescence; galR3 fused to GalR1 carboxy tail; challenged with forskolin and galanin at EC90; AID 652245; hit rate 59% among 1,600;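 active means inhibition above the primary screen's cutoff, the mean inhibition of all screened compounds plus 3 SD, cut at about 13% in these data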;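 further: 0% = forskolin plus galanin and 100% = forskolin alone with DMSO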
CNG parental = counter-screen for GalR3 antagonists: nonspecific agonists in parental HEK-CNG cells; shares compounds with GalR3 antagonist; HEK293-CNG parental cells, cAMP membrane potential fluorescence; normalised: DMSO wells 0%, forskolin wells 100%; activation, % at 3 µM; hit rate 10% among 1,600; AID 652268; in the data active means activation above about 1.3%
Numbers without * were called inactive.

`OCCC#Cc1ccc(CN2CCN(C3CCCCC3)C(CCO)C2)cc1` (stereo not drawn) gave NCOA1 inh 10, NR5A2 inv ag 22, GalR3 antagonist 13*, SRC2 inh 21, NR2F2 inh -4, SRC3 inh 13, GalR3 antag conf 0 and CNG parental 0.
For CN1CCN(C(=S)C(=O)Nc2ccc(Br)cc2)CC1 the results were NCOA1 inh 1, NR5A2 inv ag -18, GalR3 antagonist 40*, SRC2 inh 5, NR2F2 inh 17, SRC3 inh 14, GalR3 antag conf 4 and CNG parental 0.
`COc1cc(CCCN2C(N)=NC[C@@H]2c2ccccc2)cc(OC)c1OC` gave NCOA1 inh -2, NR5A2 inv ag 6, SRC2 inh 4, NR2F2 inh 10, SRC3 inh -17, GalR3 antag conf 4 and CNG parental 0.
Cc1ccccc1-c1ccc2c(c1)[C@@H]1C[C@H]3[C@@H](CN1CC2)[C@H](C)ON3C was read as GalR3 antagonist -6, SRC2 inh 6 and NR2F2 inh 14.
For CC(C)(C)CN1C(N)=NC[C@@H]1Cc1ccccc1 the results were NCOA1 inh -12, NR5A2 inv ag -6, SRC2 inh -3, NR2F2 inh -68, SRC3 inh -3, GalR3 antag conf 4 and CNG parental 0.
CCOc1cc(CNCc2ccccc2)ccc1OCc1ccc(Cl)cc1 was read as NCOA1 inh -9, NR5A2 inv ag -4, GalR3 antagonist 42*, SRC2 inh 32, NR2F2 inh 28, SRC3 inh 6, GalR3 antag conf 26* and CNG parental 5.5*.
Screening COc1ccc(CN2CCC(CO)(Cc3cccc(C(F)(F)F)c3)CC2)cc1Cn1cccn1 returned NCOA1 inh -20, NR5A2 inv ag 1, GalR3 antagonist 16*, SRC2 inh 3, NR2F2 inh 7, SRC3 inh 19, GalR3 antag conf 4 and CNG parental 3.9*.
COc1ccccc1NS(=O)(=O)c1ccc(N/N=C(\C)C(C)C)c([N+](=O)[O-])c1 was read as GalR3 antagonist 33*, SRC2 inh 9, NR2F2 inh -5, GalR3 antag conf 13* and CNG parental -2.
CCOc1cc(CNCC2CCCN2CC)cc(Cl)c1OC (stereo not drawn) was read as NCOA1 inh -5, NR5A2 inv ag -20, GalR3 antagonist 15*, SRC2 inh 15, NR2F2 inh -5, SRC3 inh -8, GalR3 antag conf 3 and CNG parental 1.
For COCc1[nH]nc2c1C(c1ccc(F)cc1)N(c1ccc(OC)cc1)C2=O (stereo not drawn) the results were GalR3 antagonist 2, SRC2 inh -18 and NR2F2 inh 3.
C[C@@H]1CN([C@@H](C)CO)C(=O)c2cc(Br)cnc2O[C@@H]1CN(C)Cc1ccccn1 was read as GalR3 antagonist 0, SRC2 inh 17 and NR2F2 inh -10.
For C[n+]1c(/C=C/c2ccc(O)cc2)ccc2ccccc21 the results were NCOA1 inh -47, NR5A2 inv ag -25, GalR3 antagonist -11, SRC2 inh -54, NR2F2 inh -23 and SRC3 inh -24.
Screening O=C(CNc1nnnn1-c1ccccc1)N1CCCC1 returned SRC2 inh 11 and NR2F2 inh -4.
Screening S=C1Cc2ccccc2N1 returned NCOA1 inh -1, NR5A2 inv ag 64, GalR3 antagonist 0, SRC2 inh 67*, NR2F2 inh 60* and SRC3 inh 17.
`C=CCc1cccc(C=NNC(=O)c2ccco2)c1O` gave SRC2 inh -38 and NR2F2 inh -62.
